Experimental findings from ChEMBL document CHEMBL1157539, “Thousands of chemical starting points for antimalarial lead identification” (Nature, 2010) are described below.

The term Inhibition denotes the percentage by which the read-out fell short of the control. The low end stands for a weak effect, the high end for a strong effect.

In this assay the test system is Plasmodium falciparum. Description: GSK_TCMDC: Inhibition of Plasmodium falciparum Dd2 in whole red blood cells, using parasite LDH activity as an index of growth. Test compounds present at 2uM. In kind it is functional.
In turn, `COc1cc(OC)c(NC(=O)C2c3ccccc3C(=O)N(C)C2c2cccs2)cc1Cl` (stereo not drawn) displayed an Inhibition of 52%.

In the case of `O=C(NCc1cccs1)[C@H](Cc1ccccc1)Nc1ccnc(NCCc2ccc(F)cc2)n1.O=C(O)C(F)(F)F`, the Inhibition is recorded as 52%. `Cc1cccc2nc(-c3ccc(-c4ccc(CNCc5ccc(CN)cc5)cc4)s3)[nH]c12.O=C(O)C(F)(F)F` gave an Inhibition of 85%. Take `Cc1c(CNCCCNc2nc3ccccc3[nH]2)sc(C(F)F)c1Br.Cl`: the Inhibition is reported as 5%.

The compound `CN(C)CCCOc1ccc(CCNCc2cccc(Oc3ccc(Cl)cc3)c2)cc1.O=C(O)C(F)(F)F` registered an Inhibition of 26%. `COc1ccc2ncc(Cl)c([C@@H](O)CN3CCC(NCc4cc5c(cn4)OCCO5)CC3)c2c1.Cl` registered an Inhibition of 100%. Regarding `CC(Nc1ccc2c(c1)OCCO2)C(=O)Nc1cc(C(F)(F)F)ccc1N1CCOCC1` (stereo not drawn), the Inhibition was determined as 70%.

Compound `CCOc1ccc2c(=NN=Cc3ccc(OC)c(OC)c3)cc(C)[nH]c2c1` came in with an Inhibition of 58%. `COc1ccc(-c2cnc3[nH]cc(-c4ccc(C(=O)O)c(C)c4)c3c2)cn1.O=C(O)C(F)(F)F`: the Inhibition is on record as 99%.

`Cc1cc(C2CCN(CCCCNC(=O)c3ccc(-c4ccc(C(F)(F)F)cc4)cc3)CC2)c(C)cc1OCC(N)=O` registered an Inhibition of 44%. Regarding `Cl.Nc1c(C(=O)NCCCCN2CCN(c3nsc4ccccc34)CC2)sc2ccccc12`, the Inhibition came out at 0%.

In turn, `O=C(O)C(F)(F)F.O=S(=O)(NCCN1CCCC1)c1ccc(-c2ccc(CNCc3ccc(F)cc3)cc2)cc1` had an Inhibition of 44%. `NC1CCN(Cc2ccc(-c3ccc(-c4nc5ccccc5[nH]4)cc3)cc2)C1.O=C(O)C(F)(F)F` (stereo not drawn) came in with an Inhibition of 100%.
